This note sets out measurements from PubChem BioAssay (EPA / NIEHS).

Holding throughout (conditions): mRNA level, 48 h; actives raise or lower the signal
Read-out in assay [1]: Cytochrome P450 7A1 (Homo sapiens) (UniProt P22680)
Nature of the assay: LTEA_HepaRG_CYP7A1: Life Technologies and Expression Analysis (LTEA) Assay for Cytochrome P450 7A1 (CYP7A1) using HepaRG (AID 2283496). The procedure, abridged:
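Gene expression endpoint in human HepaRG liver cells treated for 48 h with test chemicals (up to 100 uM, 0.5% DMSO). Values come from bidirectional concentration-response fitting versus DMSO.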

Read-out in assay [2]: Glutathione S-Transferase (GSTA2), GSTA2 (gene 2939)
The assay is described as follows: LTEA_HepaRG_GSTA2: Life Technologies and Expression Analysis (LTEA) Assay for Glutathione S-Transferase (GSTA2) using HepaRG (AID 2283497). In short, it runs like this:
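Differentiated human HepaRG cells were exposed in duplicate for 48 h in serum-free induction medium, 8 points from 100 uM top in half-log steps, 0.5% DMSO. GSTA2 mRNA was measured by TaqMan qRT-PCR, normalized to ACTB, GAPDH and POLR2A; bidirectional fit versus DMSO.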

Read-out in assay [3]: Glutamate-cysteine ligase catalytic (GCLC), GCLC (gene 2729)
Nature of the assay: LTEA_HepaRG_GCLC: Life Technologies and Expression Analysis (LTEA) Assay for Glutamate-cysteine ligase catalytic (GCLC) using HepaRG (AID 2283498). The procedure, abridged: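 Differentiated HepaRG cells exposed 48 h in serum-free induction medium, eight-point half-log series topping at 100 uM in 0.5% DMSO, duplicates. GCLC mRNA by qRT-PCR normalized to ACTB, GAPDH and POLR2A, fitted bidirectionally versus DMSO.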

Read-out in assay [4]: growth arrest and DNA damage 45 (GADD45G), GADD45G (gene 10912)
Nature of the assay: LTEA_HepaRG_GADD45G: Life Technologies and Expression Analysis (LTEA) Assay for growth arrest and DNA damage 45 (GADD45G) using HepaRG (AID 2283499). The procedure, abridged:
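GADD45G transcript level by qRT-PCR (housekeeping-normalized: ACTB, GAPDH, POLR2A) after 48 h chemical treatment of a single HepaRG lot in serum-free induction medium; eight-point half-log series up to 100 uM in 0.5% DMSO, duplicates, up- or down-regulation scored.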

Read-out in assay [5]: Glutamate-cysteine ligase regulatory (GCLM), GCLM (gene 2730)
Nature of the assay: LTEA_HepaRG_GCLM: Life Technologies and Expression Analysis (LTEA) Assay for Glutamate-cysteine ligase regulatory (GCLM) using HepaRG (AID 2283500). In short, it runs like this:
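Human liver HepaRG cultures receive test chemicals for 48 hours at up to 100 uM in 0.5% DMSO. GCLM expression is measured by qRT-PCR and analysed for increases or decreases against vehicle.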

Read-out in assay [6]: Glutathione S-transferase M3 (GSTM3), GSTM3 (gene 2947)
The assay is described as follows: LTEA_HepaRG_GSTM3: Life Technologies and Expression Analysis (LTEA) Assay for Glutathione S-transferase M3 (GSTM3) using HepaRG (AID 2283501). The procedure, abridged: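 GSTM3 transcript levels came from Fluidigm TaqMan qRT-PCR normalized to three housekeeping genes, fitted in both directions against DMSO. HepaRG cultures received chemicals for 48 h in serum-free induction medium (0.5% DMSO), 8 half-log concentrations up to 100 uM, duplicate.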

Read-out in assay [7]: Heat shock 70 kDa protein 1 (HSPA1A), gene 3303
The assay is described as follows: LTEA_HepaRG_HSPA1A: Life Technologies and Expression Analysis (LTEA) Assay for Heat shock 70 kDa protein 1 (HSPA1A) using HepaRG (AID 2283502). The procedure, abridged:
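HSPA1A induction in human HepaRG liver cells is measured after 48 h of chemical treatment (100 uM maximum, 0.5% DMSO vehicle). Expression comes from qRT-PCR normalized to endogenous controls.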

Read-out in assay [8]: Hypoxia-inducible factor 1-alpha (Homo sapiens) (UniProt Q16665)
The assay is described as follows: LTEA_HepaRG_HIF1A: Life Technologies and Expression Analysis (LTEA) Assay for Hypoxia-inducible factor 1 (HIF1A) Trancription factor using HepaRG (AID 2283503).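 Further: HIF1A transcript by TaqMan qRT-PCR normalized to ACTB GAPDH and POLR2A.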 In short, it runs like this:
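HepaRG, 48 h exposure, 8-pt half-log series from 100 uM, 0.5% DMSO vehicle, duplicates. Readout: HIF1A transcript by qRT-PCR (Fluidigm array), housekeeping-normalised. Bidirectional curve fit vs DMSO baseline.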

Read-out in assay [9]: 3-Hydroxy-3-Methylglutaryl-CoA Synthase 2 (HMGCS2), HMGCS2 (gene 3158)
The assay is described as follows: LTEA_HepaRG_HMGCS2: Life Technologies and Expression Analysis (LTEA) Assay for 3-Hydroxy-3-Methylglutaryl-CoA Synthase 2 (HMGCS2) using HepaRG (AID 2283504). In short, it runs like this: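 Readout is HMGCS2 transcript by qRT-PCR, housekeeping-normalised (ACTB/GAPDH/POLR2A) and fitted bidirectionally against 0.5% DMSO. Differentiated HepaRG cells received chemicals 48 h, duplicate wells, eight half-log concentrations topping at 100 uM.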

Read-out in another assay: HGF (gene 3082)
The assay is described as follows: LTEA_HepaRG_HGF: Life Technologies and Expression Analysis (LTEA) Assay for Hepatocyte Growth Facto (HGF) using HepaRG (AID 2283505). The procedure, abridged: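 HGF transcript was quantified by TaqMan qRT-PCR against three housekeeping genes after 48 h treatment of HepaRG cells. Exposure ran in duplicate over eight half-log steps topping at 100 uM in 0.5% DMSO vehicle.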

The source made the active and inactive calls. How the source made its calls: active means hit-call score of the fitted dose curve at least 0.9, where 1 is the maximum; inactive means score below 0.9.

Hypoxia-inducible factor 1-alpha (Homo sapiens), sequence (Q16665 whole entry, looked up): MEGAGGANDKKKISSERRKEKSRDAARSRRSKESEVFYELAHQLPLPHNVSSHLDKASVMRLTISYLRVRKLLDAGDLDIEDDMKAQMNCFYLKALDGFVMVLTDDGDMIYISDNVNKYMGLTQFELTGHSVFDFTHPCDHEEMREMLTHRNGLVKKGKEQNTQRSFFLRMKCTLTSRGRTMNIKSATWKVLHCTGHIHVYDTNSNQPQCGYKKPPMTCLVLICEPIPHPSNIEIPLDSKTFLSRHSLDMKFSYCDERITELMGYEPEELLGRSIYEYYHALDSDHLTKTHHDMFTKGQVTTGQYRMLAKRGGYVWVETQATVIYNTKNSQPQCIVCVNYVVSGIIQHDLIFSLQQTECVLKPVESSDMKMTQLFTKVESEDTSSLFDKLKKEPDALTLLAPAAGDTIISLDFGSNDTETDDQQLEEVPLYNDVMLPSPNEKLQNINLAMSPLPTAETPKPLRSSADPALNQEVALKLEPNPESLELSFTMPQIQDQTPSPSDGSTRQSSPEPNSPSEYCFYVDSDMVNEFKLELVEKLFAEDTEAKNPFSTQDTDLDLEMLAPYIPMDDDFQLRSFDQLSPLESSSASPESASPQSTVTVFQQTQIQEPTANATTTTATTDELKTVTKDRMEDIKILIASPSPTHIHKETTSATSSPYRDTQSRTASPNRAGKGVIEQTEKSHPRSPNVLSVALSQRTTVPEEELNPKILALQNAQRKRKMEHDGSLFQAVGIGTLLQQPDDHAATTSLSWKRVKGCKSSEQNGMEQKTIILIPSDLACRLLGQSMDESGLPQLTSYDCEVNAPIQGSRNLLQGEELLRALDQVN

On to `CCCCC(C#N)(Cn1cncn1)c1ccc(Cl)cc1` (stereo not given), for which the call in assay [1], in assay [2], in assay [3], in assay [5], in [6] and in assay [7] was inactive. Besides, the outcome (in [8]; with HGF (gene 3082)) was inactive. The concentration at half-maximal activity (AC50) in assay [4] is 11.7 µM (active); in [9], 78.1 µM (active).
With `CC(C)Nc1nc(Cl)nc(NC(C)C)n1`, the half-maximal activity concentration (AC50) is 50 µM (active) in assay [1] and 23.6 µM (active) in [9]. Besides, the outcome in [2], in assay [3], in assay [4], in [5], in [6] and in [7] was inactive. In addition, the molecule was called inactive (in assay [8]; with HGF (gene 3082)).
As for `CN=C=S`, the result in [1], in assay [2], in assay [3], in [4], in assay [5] and in assay [6] was inactive. Also, the molecule was classed as inactive (in assay [7]; in assay [8]; in assay [9]; with HGF (gene 3082)).
As for `CC(C)N1C(=O)N(c2ccccc2)CSC1=NC(C)(C)C`, the AC50 in [1] is 70.4 µM (active); in [2], 82.3 µM (active); in assay [3], 81.8 µM (active); in [4], 76.1 µM (active); in [5], 74.7 µM (active); in [9], 75.5 µM (active). Also, the molecule was classed as inactive in assay [6], in assay [7] and in assay [8].
Consider `CCN(CC)c1nc(C)cc(OP(=S)(OC)OC)n1`, for which the call in [1], in [2], in assay [3], in [4], in [5] and in [6] was inactive. The result in [7], in assay [8] and in assay [9] was inactive.
As for `CC1(C)C(C(=O)OC(C#N)c2cccc(Oc3ccccc3)c2)C1(C)C` (stereo not given), the call in assay [1], in assay [2], in [3], in [4], in [5] and in assay [6] was inactive. Besides, the outcome (in assay [7]; in assay [8]; in assay [9]; with HGF (gene 3082)) was inactive.
As to `CC(C)Oc1cccc(NC(=O)c2ccccc2C(F)(F)F)c1`, the call in [1], in assay [3], in assay [4], in assay [5], in assay [6] and in assay [8] was inactive. In addition, the outcome in [9] was inactive. The half-maximal activity concentration (AC50) in assay [2] is 50 µM (active).
In the case of `COC(=O)NS(=O)(=O)c1ccc(N)cc1`, the molecule was classed as inactive in assay [1], in assay [2], in [3], in assay [4], in [5] and in assay [6]. Further, the molecule was called inactive in assay [8] and in assay [9].
On to `CCNP(=S)(OC)O/C(C)=C/C(=O)OC(C)C` (stereo not given), for which the call in assay [1], in assay [2], in assay [3], in assay [4], in [6] and in assay [7] was inactive. The result in [8] was inactive. Besides, the half-maximal activity concentration (AC50) in assay [5] is 9.92 µM (active); in assay [9] it was 25.8 µM (active).
Take `O=P(O)(O)CCCl`: the result in assay [1], in [2], in assay [3], in assay [4], in assay [5] and in assay [6] was inactive. The molecule was classed as inactive (in [7]; in [8]; in assay [9]; with HGF (gene 3082)).
For the molecule `C=C(C)CN(CC)c1c([N+](=O)[O-])cc(C(F)(F)F)cc1[N+](=O)[O-]`, the molecule was called inactive in assay [1], in assay [2], in assay [3], in [4], in assay [5] and in assay [6]. For the same molecule, the result in assay [7], in [8] and in assay [9] was inactive.
As to `CCC(C)n1c(=O)[nH]c(C)c(Br)c1=O` (stereo not given), the AC50 is 23.7 µM (active) in [1], 50 µM (active) in assay [2], 30.4 µM (active) in [4] and 29.2 µM (active) in [9]. Besides, the result (in [3]; in [5]; in [6]; in assay [7]; in [8]; in the assay with HGF (gene 3082)) was inactive.
Regarding `CC(C)NC(=O)N1CC(=O)N(c2cc(Cl)cc(Cl)c2)C1=O`, the AC50 in assay [1] is 13.1 µM (active); in assay [2] it was 25 µM (active); in assay [4], 50 µM (active); in [5], 27.8 µM (active); in assay [9], 13.2 µM (active). Further, the outcome in assay [3], in [6], in assay [7] and in assay [8] was inactive.
In the case of `CC(C)N1C(=O)c2ccccc2NS1(=O)=O`, the call in assay [1], in assay [2], in [3], in assay [4], in [5] and in [6] was inactive. The call (in assay [7]; in [8]; in assay [9]; in the assay with HGF (gene 3082)) was inactive.
`COP(=S)(OC)SCn1nnc2ccccc2c1=O`: the molecule was called inactive in assay [1], in assay [2], in [3], in assay [4], in [5] and in [6]. The outcome (in assay [8]; in assay [9]; with HGF (gene 3082)) was inactive.
Turning to `Nc1cnn(-c2ccccc2)c(=O)c1Cl`, the call in assay [1], in [2], in assay [3], in [4], in [5] and in [6] was inactive. The outcome (in [8]; in assay [9]; in the assay with HGF (gene 3082)) was inactive.
For the molecule `CCNC(=O)NC(=O)C(C#N)=NOC`, the call (in assay [2]; in [4]; in [5]; in assay [6]; in assay [8]; with HGF (gene 3082)) was inactive. In addition, the concentration at half-maximal activity (AC50) in assay [3] was 9.92 µM (active); in assay [9], 50 µM (active).
Take `Cc1c(COC(=O)[C@@H]2[C@H](/C=C(\Cl)C(F)(F)F)C2(C)C)cccc1-c1ccccc1`: the AC50 in assay [1] is 14.8 µM (active). The molecule was called inactive in assay [2], in [3], in [4], in assay [5], in assay [6] and in assay [8]. Besides, the result (in assay [9]; with HGF (gene 3082)) was inactive.
Turning to `CCOP(=O)(OCC)Oc1nc(Cl)c(Cl)cc1Cl`, the AC50 in assay [1] was 83.8 µM (active); in assay [2], 75.5 µM (active); in assay [3], 84.1 µM (active); in [8] it was 49.8 µM (active); in assay [9] it was 84.8 µM (active). The outcome in assay [5], in assay [6] and in assay [7] was inactive.
Consider `CNC(=O)Oc1cccc2ccccc12`, for which the outcome in [1], in [2], in assay [3], in assay [4], in assay [5] and in assay [6] was inactive. Further, the molecule was called inactive (in assay [8]; in [9]; with HGF (gene 3082)).
With `CCOc1cc(C(C)(C)C)ccc1C1COC(c2c(F)cccc2F)=N1` (stereo not given), the AC50 is 26.9 µM (active) in assay [1] and 46.9 µM (active) in [9]. Further, the molecule was called inactive in assay [2], in assay [3], in [4], in [5], in assay [6] and in assay [8]. The result with HGF (gene 3082) was inactive.
As to `CCOc1nc(F)cc2nc(S(=O)(=O)Nc3c(Cl)cccc3Cl)nn12`, the half-maximal activity concentration (AC50) in assay [1] is 36.7 µM (active). Besides, the result in assay [2], in assay [3], in assay [4], in [5], in assay [6] and in assay [8] was inactive. The outcome in assay [9] was inactive.
